This is one part of a sample in which hits are shown more often than they occur.
Cruzain noTriton: inhibitors of Trypanosoma cruzi cruzain without detergent | purified cruzain, Z-FR-AMC fluorescence, no detergent | Potency, µM, for the others: max response, negative = inhibition, hits mostly inhibitors | 2.3% of 200,000 active | AID 1476; active = well fitted curve in the direction sought with a large enough effect; inconclusive = small, poorly fitted or top-dose-only effect, or another doubt; inactive = no such curve, though single readings can be large; an effect the other way counts as inactive or inconclusive;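 note: potency is the fitted concentration of half-maximal effect; plate controls were enzyme without inhibitor for no effect and buffer without enzyme for full effect; nearly all actives have a fitted effect of over 40% in size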
Target sequence (P25779 123-467 limits assumed): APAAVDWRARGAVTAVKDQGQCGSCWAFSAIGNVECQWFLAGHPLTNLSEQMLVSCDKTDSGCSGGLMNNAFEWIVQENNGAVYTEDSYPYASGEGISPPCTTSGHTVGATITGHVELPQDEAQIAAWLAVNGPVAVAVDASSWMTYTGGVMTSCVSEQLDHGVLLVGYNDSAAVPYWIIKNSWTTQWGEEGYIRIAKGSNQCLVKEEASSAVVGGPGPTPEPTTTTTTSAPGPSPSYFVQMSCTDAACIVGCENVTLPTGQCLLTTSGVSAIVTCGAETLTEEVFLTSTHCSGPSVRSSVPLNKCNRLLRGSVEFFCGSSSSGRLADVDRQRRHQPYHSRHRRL
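Purified cruzain at 1.5 nM, pre-incubated 15 min with compound at room temperature in 100 mM sodium acetate pH 5.5, 5 mM DTT, 0.00005% Triton X-100. Reaction started with 2 uM Z-FR-AMC; AMC fluorescence increase over 60 s gives rate.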
NS1 inh: blocks influenza NS1 protein function | Potency, µM (series often up to 46.1 µM), without a hit: at the highest dose activity, positive = more growth | 0.4% of 270,000 active; note: potency is the fitted concentration of half-maximal effect; actives are rising curves; nearly all actives have a fitted effect of over 50% in size
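In this qHTS, NS1 from influenza A is expressed in budding yeast, where it slows growth. Cells are switched from glucose to 2% galactose medium (pH 6.0, -URA), treated with compound, and growth recovery is read at OD600.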
Cruzain Triton: blocks cruzain activity in presence of Triton detergent; P25779; purified cruzain, Z-FR-AMC fluorescence, 0.01% Triton; Potency, µM, for inactives: max response, negative = inhibition, hits mostly inhibitors; 0.43% of 200,000 active; active = well fitted curve in the direction sought with a large enough effect; inconclusive = small, poorly fitted or top-dose-only effect, or another doubt; inactive = no such curve, though single readings can be large; an effect the other way counts as inactive or inconclusive;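 note: potency is the fitted concentration of half-maximal effect; plate controls were neutral wells for no effect and buffer without enzyme for full effect; nearly all actives have a fitted effect of over 40% in size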
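Read-out: AMC fluorescence (360 nm excitation, 450 nm emission), four reads over 2 min, first-to-third difference used. Conditions: cruzain 1.5 nM, Z-FR-AMC 2 uM, pH 5.5 acetate, 5 mM DTT, 0.01% Triton X-100.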
NS1 inh valid: validation of influenza NS1 protein function inhibitors; shares compounds with NS1 inh; influenza NS1 function cell assay, 15-point titration; activity change, negative = inhibition, % at 32.9 µM; 1,400 tested, under 10 active; AID 492980; note: 0% is about no effect
The depositor's hits bear a star; ? = inconclusive; nt = no result shown. Unless noted, calls come from the whole dose curve.

SMILES	Cruzain noTriton	NS1 inh	Cruzain Triton	NS1 inh valid
COc1ccc(C(=O)Nc2nc3c(s2)CCCC3)cc1S(=O)(=O)N1CCCc2ccccc21	?	12.6µM*	-6.1%	-4.8
Clc1nnc(N/N=C/c2ccccc2)c2ccccc12	4.0%	-10.5%	-6.7%	nt
COc1ccc(CN2C(=O)NC(=O)/C(=C/c3ccc(OC)c(OC)c3OC)C2=O)cc1	nt	10µM*	nt	35.0
COC(=O)c1ccc(-c2nc3ccccc3o2)cc1	6.6%	-27.1%	2.1%	nt
COc1ccc2c(c1)c(C(=O)O)c(C)n2CCc1ccc(OC)c(OC)c1	nt	6.31µM*	nt	5.6
O=C1CN(C(=O)CSc2nc3ccccc3n2CCc2ccccc2)c2ccccc2N1	-22.3%	-10.8%	-23.9%	nt
COc1ccc(-c2nc3cnc(N4CCNCC4)nc3n(C3CC3)c2=O)cc1	-2.9%	nt	-2.7%	nt
Cc1ccc(NC(=O)CN(C)S(=O)(=O)c2ccc3nc(C)sc3c2)c(C)c1	6.8%	nt	1.3%	nt
CC1(C)C(=O)C2(C(=O)NCc3ccccc3)CCC1C2 (stereo not given)	6.2%	20µM*	3.8%	1.3
Cc1ccc(C2C(C#N)=C(N)Oc3cc(N)ccc32)cc1 (stereo not given)	nt	-1.3%	nt	nt
N[C@H](Cn1ccc(=O)n(Cc2ccccc2C(=O)O)c1=O)C(=O)O	-5.3%	nt	5.0%	nt
COc1ccc(NS(=O)(=O)c2ccc(N3CCCC3)c(NC(=S)Nc3ccc(SC(F)F)cc3)c2)cc1	?	8.91µM*	-11.0%	?
O=C(CCN1CCc2ccccc2C1)c1ccc2c(c1)OCCO2	?	-57.4%	?	nt
Cc1nc2sccn2c1-c1csc(NCc2ccccc2)n1	?	?	-7.1%	-28.6
CN1CCN(c2ncc3ncc(=O)n(CCC#N)c3n2)CC1	-18.2%	nt	-6.6%	nt
CC1=c2c(oc3cc(O)c(Nc4c(C)cc(O)cc4O)c(C)c23)=CC(=O)C1=Nc1c(C)cc(O)cc1O	2.5%	-2.6%	-12.1%	nt
CN(Cc1ccccc1)c1ccc(C(CC(N)=O)NC(=O)c2ccc(Br)cc2)cc1[N+](=O)[O-] (stereo not given)	nt	5.01µM*	nt	?
O=C1COc2ccc(C(=O)COC(=O)CNC(=O)C3CCCCC3)cc2N1	nt	7.9%	nt	nt
Cc1ccc(-n2cc(CNCCN3CCOC3=O)c(-c3cccc(C)c3)n2)cc1	nt	-3.6%	nt	nt
CN(C)S(=O)(=O)c1ccc(N2CCCC2)c(C(=O)Nc2nc3c(ccc4ccccc43)s2)c1	7.94µM*	14.1µM*	-4.2%	-6.9
CC(C)Sc1nnc([C@@H](N)Cc2ccccc2)o1	-7.6%	?	0.3%	-2.5
O=C1C=CC(=O)c2c1ccc1c2ccc2ccccc21	-14.0%	nt	-10.6%	nt
COc1cccc(CCNC(=O)c2cnc3sc(N4CCCC4)nn3c2=O)c1	0.9%	nt	-0.7%	nt
CCc1ccc(N2C(=O)Cc3c2nc(N)c(C#N)c3N)cc1	0.5%	16.3%	-0.3%	nt
Cc1nn(-c2ccccc2)c(C)c1C(=O)OCC(=O)NC(=O)NC1CCCC1	8.4%	4.6%	-4.6%	nt
SMILES	Cruzain noTriton	NS1 inh	Cruzain Triton	NS1 inh valid
COC(=O)CCCC(=O)N1CCCC(C(=O)c2ccc(OC)cc2C)C1 (stereo not given)	nt	?	nt	-10.9
COc1cccc(/C=C/c2nc(C#N)c(NC3CCCCC3)o2)c1	4.0%	nt	-4.6%	nt
Cc1c(CC(=O)N2CCCCC2)c(=O)oc2cc3occ(C(C)(C)C)c3cc12	0.0%	nt	-1.3%	nt
CCn1c(=O)c2cc(C(=O)NCc3cc(OC)ccc3OC)sc2c2ccccc21	7.5%	nt	0.4%	nt
CCOc1ccccc1NC(=O)c1c(NC(=O)c2cccc(C)c2)sc2c1CCCC2	-6.3%	nt	0.3%	nt
COc1ccc(S(=O)(=O)N2CCC(N3CCCCC3)CC2)cc1	-4.5%	1.12µM*	7.0%	11.3
CNC(=O)c1ccccc1S(=O)(=O)c1ccccc1C#N	0.8%	?	1.2%	22.5
COc1cc(/C=N/NC(=O)c2sc3nc(C)cc(C)c3c2N)ccc1O	nt	?	nt	4.6
NS(=O)(=O)O	7.1%	nt	6.5%	nt
Cc1nc(SCC(=O)NCc2ccco2)c2c3c(sc2n1)CCCC3	9.7%	4.47µM*	-13.3%	?
COc1ccc(Nc2nnc(SCC3CCCCO3)s2)cc1 (stereo not given)	nt	-5.8%	nt	nt
Fc1ccc(Nc2nc(-c3ccc(F)cc3)c3c(n2)-c2ccccc2OC3)cc1	?	nt	-8.5%	nt
CC(=O)NC(Cc1c[nH]c2ccccc12)C(=O)OCC(=O)Nc1cc(C)on1 (stereo not given)	-1.1%	-12.4%	-1.5%	nt
Cc1nn(Cc2ccccc2Cl)c(Cl)c1C(=O)OCC(=O)NC(=O)NC1CCCCC1	-3.9%	22.4µM*	-9.4%	-29.1
CCC(C)[C@H](NC(=O)NCc1cccc(OC)c1)C(=O)OC (stereo not given in full)	0.6%	2.24µM*	-1.0%	-8.9
CNC(=S)Nc1ccc(-c2nc3ccc(C)cc3s2)cc1	nt	10.4%	nt	nt
Cc1ccc(Nc2ncc(C(=O)NCCCN3CCN(C)CC3)c3ccccc23)cc1Cl	nt	0.2%	nt	nt
COCCCNC(=O)CN(c1cc(C(F)(F)F)ccc1Cl)S(C)(=O)=O	nt	9.2%	nt	nt
c1csc(CNc2ccnc(-c3ccoc3)n2)c1	-24.5%	nt	-0.1%	nt
N#Cc1c(Nc2ccccc2)sc(C(=O)c2ccccc2)c1N	-6.7%	?	-10.8%	nt
COc1cc(/C=C2\C(=O)NC(=O)N(c3ccccc3)C2=O)cc(OC)c1OC	0.7%	7.94µM*	3.9%	11.2
O=C(Cn1c(=O)n(Cc2ccco2)c(=O)c2sc3ccccc3c21)Nc1ccccc1C(F)(F)F	8.0%	nt	-3.9%	nt
Cc1cc(NC(=O)c2cccc(S(=O)(=O)N3CCCCCC3)c2)n(-c2ccccn2)n1	?	-36.8%	-2.7%	nt
COc1cc(/C=N/NC(=O)c2cc3ccccc3cc2O)ccc1OCCN1CCCCC1	-11.8%	11.2µM*	-18.5%	-24.0
COC(=O)N[C@@H](c1cccc(C)c1)C(C(C)=O)C(=O)OC (stereo not given in full)	-0.4%	nt	1.6%	nt
Nc1ccc(S(N)(=O)=O)cc1N	nt	4.47µM*	nt	18.9
O=S(=O)(c1ccccc1)N1CCC2(CC1)CN(c1ccccn1)C2	-0.4%	nt	-4.8%	nt
Cc1c(C(=O)O)cccc1-n1c(C)cc(/C=N/Nc2ccc([N+](=O)[O-])cn2)c1C	nt	8.3%	nt	nt
CNS(=O)(=O)c1cccc(C(=O)OCC(=O)Nc2ccc(-c3nc4ccc(C)cc4s3)cc2)c1	nt	2.0%	nt	nt

Bioassay records as filed in PubChem BioAssay.
